Assay outcomes (PubChem)
FBW7 activator: activators of human E3 ligase FBW7; Q969H0; AlphaScreen FBW7–phospho-cyclin E peptide binding, activator screen; normalized activity (activation), % at 26.1 µM; 650,000 compounds, 0.13% hits; in the data active means normalized activity above about 1.9%;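 further: purified mutant Fbw7 with reduced substrate affinity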
TEAD-YAP block: TEAD-YAP interaction inhibition; HEK-TIYL cells, TEAD-Gal4/YAP UAS-luciferase luminescence; inhibition, % at 9.12 µM; 640,000 compounds, 1.4% hits; in the data active means inhibition above about 32%;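 further: 0% = median of test compound wells and 100% = reference inhibitor wells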
GPR151 ag: activators of human GPR151; activation, % at 11.2 µM; 650,000 compounds, 1% hits; AID 1508602; PathHunter beta-arrestin GPR151 cells, luminescence; Q8TDV0; in the data active means activation above about 4.9%;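 further: 0% = median of compound wells and 100% = cells with positive control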
MITF primary: inhibitors of human MITF; inhibition, % at 2.6 µM; 650,000 compounds, 0.91% hits; AID 1259374; AlphaScreen MITF homodimerization, bead proximity signal; O75030; in the data active means inhibition above about 50%;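 further: 0% = vehicle wells with protein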
GPR151 conf act: human GPR151 activation, confirmation screen; AID 1508609; 6,700 tested, under 10 active; shares compounds with GPR151 ag; activation, % at 11.2 µM; GPR151 PathHunter beta-arrestin cells, luminescence, 90 min; % of EA-reagent control over plate median;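 active means mean percent activation across replicates above the confirmation screen cutoff of 4.91%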
GPR119 counter: counter-screen for GPR151 activators: effect on human GPR119 | shares compounds with GPR151 ag | GPR119 PathHunter beta-arrestin cells, luminescence, 90 min; 0 = compound-well median, 100 = enzyme-acceptor control | activation, % at 11.2 µM | 6,700 compounds, 0.3% hits;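 active means mean percent activation in the counterscreen above 29.09%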;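 further: counterscreen on off-target GPR119 to flag nonselective hits from the GPR151 activator screen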
Target sequence (Q8TDV5 whole entry, looked up): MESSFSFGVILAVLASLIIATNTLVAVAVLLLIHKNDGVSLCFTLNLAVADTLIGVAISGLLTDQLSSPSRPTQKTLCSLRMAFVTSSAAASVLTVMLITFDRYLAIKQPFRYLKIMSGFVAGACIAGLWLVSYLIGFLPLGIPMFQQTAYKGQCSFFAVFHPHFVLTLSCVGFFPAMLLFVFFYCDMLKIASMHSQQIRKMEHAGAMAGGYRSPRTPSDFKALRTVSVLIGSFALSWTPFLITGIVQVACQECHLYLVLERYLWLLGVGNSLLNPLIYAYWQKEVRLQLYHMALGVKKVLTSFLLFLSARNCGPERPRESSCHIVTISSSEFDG
Starred values were filed as active, the others as inactive; x = no result shown; ! = not active in a repeat. Most compounds without a hit are left out; they make up all but 3.5% or so of the library.

SMILES	FBW7 activator	TEAD-YAP block	GPR151 ag	MITF primary	GPR151 conf act	GPR119 counter
FC(F)(F)c1ccc(Cn2cnc3c(Nc4ccc(N5CCOCC5)cc4)nc(Cl)nc32)cc1	0	4	6.9*	-1	1	-2
CS(=O)(=O)N1CCN(C(=O)c2ccncc2)CC1	0	6	5.6*	1	0	2
CCOC(=O)C1CCCN(C(=O)c2cccc(-n3c(=S)[nH]c4cc(Cl)ccc4c3=O)c2)C1 (centres undefined)	0	0	6.6*	4	1	9
Cc1nc2c(c(=O)[nH]1)CCN(Cc1ccc3ncccc3c1)C2	0	0	6.5*	5	0	-2
Cn1c(SCC(=O)c2cccc(Br)c2)nnc1-c1ccccn1	0	-2	4.9*	-2	0	2
COC(=O)c1ccccc1NC(=O)CN(c1ccc(Cl)c(Cl)c1)S(C)(=O)=O	0	5	-1	15	x	x
CC(C)OC(=O)/C(C#N)=C\c1cccs1	0	-5	6.0*	-2	-1	-9
COc1ccc(N2CCN(c3ncnc4sc(C(=O)NCc5ccco5)c(C)c34)CC2)cc1	0	20	-1	16	x	x
Cc1cc(Nc2ccc(N3CCOCC3)cc2)nc(Nc2ccc(-n3ccnc3)cc2)n1	0	99*	8.9*	4	3	63*
Cc1cc(C)c(C)c(OCCn2ccnc2)c1	2	-10	-1	13	x	x
O=C(C1CCOC1)N1CCC2(CC1)CC2C(=O)N1CCN(C/C=C/c2ccccc2)CC1 (centres undefined)	0	4	1	-4	x	x
CC1CC(=O)NN=C1c1ccc(N)c(N)c1 (centres undefined)	0	-102	1	5	x	x
O=C(Cn1cc([N+](=O)[O-])cn1)Nc1ccccn1	0	2	3	1	x	x
Cc1ccc(-c2c(N3CC(=O)N(CCc4ccccc4)C(=O)C3)c(=O)c2=O)cc1	0	-15	6.5*	-4	0	4
O=C1C2CC(Br)C(Br)CC2C(=O)N1c1ccccc1O (centres undefined)	0	-4	1	-24	x	x
CCN(CC)c1ccc(Nc2nc(-c3c(C)nc4ccccn34)cs2)cc1	-1	12	3	22	x	x
CCc1ccc(Nc2nc(N3CCCC3)nc(N3CCCC3)n2)cc1	0	-4	4.9*	-4	2	7
COc1cc([N+](=O)[O-])ccc1NC(=O)c1oc(=O)c2ccccc2c1-c1ccc(C)cc1	0	-5	5.7*	9	0	16
COc1cccc(CN2CCC(=O)N(Cc3ccccn3)CC2)c1	0	12	0	15	x	x
COc1ccc(C(=O)Nc2ccc(-c3nc4ccccc4[nH]3)cc2)cc1OC	0	3	1	-6	x	x
CC(C)(C)CC(=O)NCCCS(=O)(=O)N1CCN(c2ccc(F)cc2)CC1	0	13	6.6*	10	1	1
COc1ccc(C(=O)Nc2c(C)csc2C(=O)O)cc1	0	-3	4.9*	4	-1	4
CN1CCN(C(=O)c2cc(S(=O)(=O)N3CCCCC3)c[nH]2)CC1	0	-5	5.3*	7	1	-4
O=C(c1ccccc1)N1CCc2ccc(NS(=O)(=O)Cc3ccc(Cl)cc3)cc2C1	0	3	-1	12	x	x
Cc1ccnc(Nc2ccc(N3CCN(C(=O)C4CCCC4)CC3)nn2)c1	1	6	5.1*	6	0	-2
SMILES	FBW7 activator	TEAD-YAP block	GPR151 ag	MITF primary	GPR151 conf act	GPR119 counter
O=C(Nc1cccc(Cl)c1)N1CCN(c2ccc(Nc3cccnc3)nn2)CC1	0	-4	6.1*	16	1	1
CCN(C(=O)C1CCCN1S(=O)(=O)c1cccc2nsnc12)c1cccc(C)c1 (centres undefined)	0	7	8.2*	17	-1	2
O=C(Nc1ccc(O)cc1)c1cccc([N+](=O)[O-])c1	0	14	-4	-6	x	x
Cc1ccc(C(=O)OCC(=O)NC(=O)NC(C)C)c(O)c1	0	3	1	3	x	x
CCCC1=NN(S(=O)(=O)c2ccc(C)cc2)C(O)(C(F)(F)F)C1 (centres undefined)	0	-3	5.5*	14	0	-2
CCOC(=O)c1cnn(-c2ccc(Cl)nn2)c1/N=C/N(C)C	0	1	0	-4	x	x
CCC(C)NC(=O)c1sc2nc(C)nc(N3CCC(C)CC3)c2c1C (centres undefined)	0	0	6.9*	5	0	-1
Cc1ccc(CNC(=O)COc2ccccc2C)cc1	0	6	7.4*	-7	1	0
COc1ccccc1OCCCC(=O)Nc1nnc(C2CCCCC2)s1	0	-1	5.2*	6	1	5
CCCCCCOc1ccc(-c2ncc(CCCCC)cn2)cc1	0	6	5.8*	0	0	-9
C=CCOc1ccc(/C(O)=C2\C(=O)C(=O)N(CCCN(C)C)C2c2cccc(Oc3ccccc3)c2)cc1C (centres undefined)	0	1	-2	1	x	x
COc1cc(/C=C2/NC(=O)NC2=O)ccc1OCc1cccc(C(=O)O)c1	0	23	-3	-8	x	x
CC1CCCCN1C(=O)Cn1c(=O)n(-c2ccc(F)cc2)c(=O)c2sccc21 (centres undefined)	0	8	5.2*	-2	0	-5
CCOc1ccc(NC(=O)CN(C2CCCCC2)S(=O)(=O)c2ccccc2)cc1	0	2	6.0*	-14	0	14
Cc1ccc(C)c(Nc2nc(NCc3ccco3)nc3nccnc23)c1	0	-1	-2	0	x	x
CC(=O)Nc1cccc(NC(=O)COc2cccc3ccc(N4CCCC4)nc23)c1	0	31	5.3*	19	0	7
COC(=O)C1=C(C)NC2=C(C(=O)c3ccccc32)C1c1ccc(OCC(=O)O)c(Cl)c1 (centres undefined)	-1	2	1	-3	x	x
Cc1cc2ncn(-c3ncnc4sc5c(c34)CCCC5)c2cc1C	1	-22	4.9*	5	2	13
CCOC(=O)CSc1nc2c(sc(=S)n2Cc2ccccc2)c(=O)n1Cc1ccccc1	0	-14	6.0*	-10	0	-4
CCOC(=O)C1=C(CN2CCC(c3ccc(C)cc3)C2)NC(=O)NC1c1ccc(C)cc1 (centres undefined)	0	-4	-1	-9	x	x
COc1ccc(Cl)cc1N(CC(=O)Nc1cccc(Cl)c1C)S(C)(=O)=O	0	2	-1	-1	x	x
COC1CCN(c2nc3nonc3nc2NCc2cccs2)CC1	0	-27	8.8*	6	1	2
COc1ccc(S(=O)(=O)N2CCN(c3cccc(Cl)c3Cl)CC2)cc1OC	0	-3	8.3*	0	1	-9
CC(NC(=O)Cn1nnnc1CN1CCCCCC1)c1cnn(C)c1 (centres undefined)	0	8	4	16	x	x
CC1CCC2(CC1)NC(=O)N(Cc1nc(N)nc(N)n1)C2=O (centres undefined)	0	4	1	22	x	x
CCOC(=O)c1ccccc1NC(=O)CN(c1ccccc1OCC)S(C)(=O)=O	0	-11	1	-8	x	x
Cc1ccc(CN2CCC(N(C)C(C)c3nccs3)CCC2=O)cc1 (centres undefined)	-1	-4	5.2*	-1	1	14
